# Results filed as inconclusive are left out. Activity calls are given as the source filed them. The calls were made as follows: active = hit-call score of the fitted dose curve at least 0.9, where 1 is the maximum; inconclusive = response in the unintended direction; inactive = score below 0.9.
# Legend:
# [1] = target: Luciferin 4-monooxygenase (Photinus pyralis) (UniProt P08659); assay: CCTE_Simmons_QuantiLum_inhib_2: CCTE's Firefly Luciferase Inhibition Assay, Simmons Lab (AID 2283767);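 as to AC50: potency for inhibitors that lower luciferase luminescence relative to DMSO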
# Outline: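 Eight test concentrations, 5 nM up to 87.5 uM final, preincubated 30min at 37C in the dark with purified luciferase (0.5% DMSO final). Detection reagent (150uM D-luciferin, 147uM dATP, 75uM CoA, pH 7.8) injected per well before kinetic luminescence read; three replicates.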
# [2] = ACEA_AR_agonist_AUC_viability: ACEA Biosciences xCELLigence Real-Time Cell Analysis on Androgen Receptor Agonism for Viability (AID 2283775);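 as to AC50: viability read 80 hours after compound addition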
# Outline: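 22Rv1 cells; impedance growth kinetics; 8-pt 1:4 dilutions from 100 uM top final, ≤0.5% DMSO; n = 2; 80 h read; AUC viability, loss-of-signal vs DMSO.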
# [3] = ACEA_AR_antagonist_AUC_viability: ACEA Biosciences xCELLigence Real-Time Cell Analysis on Androgen Receptor Antagonism for Viability (AID 2283776);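 also: 22Rv1 human prostate cancer cells growing on impedance electrode plates; area under impedance growth curve at 80 h after dosing as viability; hits lower the growth signal relative to DMSO meaning cytotoxicity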
# Outline: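 Viability endpoint from label-free cell-index monitoring: 22Rv1 cultures treated with an eight-point 1:4 dilution series starting at 100 uM final, AUC at 80 h fitted against DMSO.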
# [4] = target: AR (gene 367) (UniProt P10275); assay: ACEA_AR_agonist_80hr: ACEA Biosciences xCELLigence Real-Time Cell Analysis on Androgen Receptor Agonism for Proliferation (AID 2283783);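 also: hits increase impedance growth signal above DMSO baseline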
# Outline: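 Real-time cell-growth kinetics were recorded by electrode impedance in 22Rv1 cells exposed to test chemicals up to 100 uM final; the 80 h timepoint served as the readout, fitted upward relative to DMSO controls, in biological duplicate.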
# [5] = target: AR (gene 367) (UniProt P10275); assay: ACEA_AR_antagonist_80hr: ACEA Biosciences xCELLigence Real-Time Cell Analysis on Androgen Receptor Antagonism for Proliferation (AID 2283787);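 also: 22Rv1 human prostate cancer cells with growth followed by electrical impedance; hits lower the impedance growth signal relative to DMSO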
# Outline: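 Using 22Rv1 cells held in assay medium, we dosed compounds (100 uM maximum final, 1:4 serial, eight points, 0.5% DMSO at top) and recorded cell-electrode impedance; the 80 hr timepoint was analyzed against DMSO.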
# [6] = ACEA_ER_AUC_viability: ACEA Biosciences xCELLigence Real-Time Cell Analysis on Estrogen Receptor Agonism for Viability (AID 2283782);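 also: hit means loss of impedance signal meaning reduced cell growth or viability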
# Outline: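 Continuous-exposure impedance cell analysis uses T-47D cells in charcoal-stripped serum, eight 1:4 dilutions topping at 100 uM final, biological duplicate. Area under the growth curve at 80 h is fitted against DMSO baseline.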
# [7] = STM_H9_NormalizedViability: Cytotoxicity Assessment at 120 hours in the Stemina devTOX quickPredict H9 human embryonic stem cell (hESC)-based Assay (AID 2283784)
# Outline: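 Viability endpoint: background-corrected CellTiter-Fluor RFU expressed relative to the 0.1% DMSO mean on each plate. Undifferentiated H9 cells were treated with daily re-dosing and media change, and loss of signal was fitted.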
# Sequence of AR (gene 367) (P10275 whole entry, looked up): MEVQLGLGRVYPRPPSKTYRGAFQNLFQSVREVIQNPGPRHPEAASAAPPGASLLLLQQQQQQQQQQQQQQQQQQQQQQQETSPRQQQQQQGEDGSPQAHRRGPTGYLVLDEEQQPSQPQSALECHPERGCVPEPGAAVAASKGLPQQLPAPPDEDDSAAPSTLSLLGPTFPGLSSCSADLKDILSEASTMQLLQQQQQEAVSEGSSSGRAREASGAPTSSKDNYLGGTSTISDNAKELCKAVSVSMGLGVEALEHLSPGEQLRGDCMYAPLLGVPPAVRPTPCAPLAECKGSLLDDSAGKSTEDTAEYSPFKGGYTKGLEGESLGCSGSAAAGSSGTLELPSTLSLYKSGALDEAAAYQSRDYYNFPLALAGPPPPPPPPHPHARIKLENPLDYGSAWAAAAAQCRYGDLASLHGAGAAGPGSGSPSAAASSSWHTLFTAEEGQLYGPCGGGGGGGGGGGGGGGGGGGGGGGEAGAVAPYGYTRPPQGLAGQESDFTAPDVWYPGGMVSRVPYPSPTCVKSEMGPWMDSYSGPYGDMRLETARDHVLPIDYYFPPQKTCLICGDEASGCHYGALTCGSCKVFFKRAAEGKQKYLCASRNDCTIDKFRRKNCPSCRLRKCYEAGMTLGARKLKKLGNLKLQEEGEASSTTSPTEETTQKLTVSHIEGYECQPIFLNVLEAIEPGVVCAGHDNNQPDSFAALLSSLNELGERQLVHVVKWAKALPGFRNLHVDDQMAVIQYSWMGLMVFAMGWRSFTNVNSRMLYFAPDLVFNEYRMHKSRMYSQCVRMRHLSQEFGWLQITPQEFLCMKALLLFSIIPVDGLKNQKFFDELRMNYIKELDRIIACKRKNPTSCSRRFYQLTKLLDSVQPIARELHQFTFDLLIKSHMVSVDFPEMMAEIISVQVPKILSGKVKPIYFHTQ
# Sequence of Luciferin 4-monooxygenase (Photinus pyralis) (P08659 whole entry, looked up): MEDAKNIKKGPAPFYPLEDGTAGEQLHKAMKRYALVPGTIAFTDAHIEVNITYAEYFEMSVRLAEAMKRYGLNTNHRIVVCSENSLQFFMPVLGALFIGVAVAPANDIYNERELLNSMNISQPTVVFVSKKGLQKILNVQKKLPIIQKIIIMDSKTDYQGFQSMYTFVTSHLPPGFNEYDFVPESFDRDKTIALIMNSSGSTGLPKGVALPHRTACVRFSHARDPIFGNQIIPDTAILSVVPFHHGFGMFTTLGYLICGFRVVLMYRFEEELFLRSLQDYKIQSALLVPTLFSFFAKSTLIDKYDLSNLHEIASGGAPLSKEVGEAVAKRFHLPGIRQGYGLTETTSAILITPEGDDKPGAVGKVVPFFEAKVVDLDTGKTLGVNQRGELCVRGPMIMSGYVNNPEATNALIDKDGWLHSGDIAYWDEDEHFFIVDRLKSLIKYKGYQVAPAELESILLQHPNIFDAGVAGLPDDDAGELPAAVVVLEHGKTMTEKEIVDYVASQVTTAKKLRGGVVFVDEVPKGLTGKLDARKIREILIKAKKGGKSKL
compound,measurement,setting,value
O=C(CCCCCCCCc1cccnc1)N1CCC(C=C(c2ccccc2)c2ccccc2)CC1,outcome,[1],inactive
same,AC50,[2],11.4 µM (active)
same,AC50,[3],12.1 µM (active)
same,outcome,[4],inactive
same,AC50,[5],7.53 µM (active)
CC(C)(O)c1coc(S(=O)(=O)NC(=O)Nc2c3c(cc4c2CCC4)CCC3)c1,outcome,[1],inactive
same,outcome,[3],inactive
Clc1nc(Cl)c(Cl)c(Cl)c1Cl,outcome,[2],inactive
same,AC50,[3],50 µM (active)
O=C(O)c1cccc(Oc2ccccc2)c1,outcome,[3],inactive
CCCCC(CC)COC(=O)CCCCCCCCC(=O)OCC(CC)CCCC (stereo not drawn),outcome,[2],inactive
COc1ccc(/C=C/S(=O)(=O)NC(=O)c2ccc(C)cc2Cl)cc1,AC50,[2],16.3 µM (active)
same,AC50,[3],22.7 µM (active)
CC(=O)OC[C@H]1O[C@@](COC(C)=O)(O[C@H]2O[C@H](COC(C)=O)[C@@H](OC(C)=O)[C@H](OC(C)=O)[C@H]2OC(C)=O)[C@@H](OC(C)=O)[C@@H]1OC(C)=O,outcome,[3],inactive
O=C(O)CC(O)C(=O)O (stereo not drawn),outcome,[2],inactive
same,outcome,[3],inactive
C[C@](N)(Cc1ccc(O)c(O)c1)C(=O)O,AC50,[1],53.8 µM (active)
same,outcome,[6],inactive
Fc1ccccc1[C@@H](F)COC1CCC(Nc2ncnc3[nH]ncc23)CC1 (stereo partly drawn),AC50,[2],63.2 µM (active)
same,AC50,[3],50 µM (active)
same,outcome,[7],inactive
same,AC50,[5],54 µM (active)
CC(C)c1cccc(C(C)C)c1N1C(=O)c2ccc(O)cc2C1=O,AC50,[2],19.4 µM (active)
same,AC50,[3],17.6 µM (active)
same,AC50,[7],20.6 µM (active)
CC(=O)OCCC(C)C,outcome,[2],inactive
same,outcome,[3],inactive
CC(O)CN(CCN(CC(C)O)CC(C)O)CC(C)O (stereo not drawn),outcome,[2],inactive
same,outcome,[3],inactive
O=C1CCCCCN1,outcome,[3],inactive
CC(C)CCO,outcome,[2],inactive
same,outcome,[3],inactive
same,outcome,[7],inactive
Cc1c(-c2cccnc2)c2ccccc2n1CCCCC(=O)O,AC50,[2],24.1 µM (active)
same,AC50,[3],22.8 µM (active)
O=C(O)c1cc(N=Nc2ccc(S(=O)(=O)Nc3ccccn3)cc2)ccc1O,outcome,[3],inactive
CN(C)c1ccc(N=NS(=O)(=O)O)cc1,outcome,[1],inactive
same,AC50,[4],10.7 µM (active)
same,AC50,[7],21.1 µM (active)
O=C(NS(=O)(=O)/C=C/c1ccccc1)c1ccc(F)cc1Cl,AC50,[2],5.76 µM (active)
same,AC50,[3],13.1 µM (active)
CC(C)CCCCCCCOC(=O)CCCCC(=O)OCCCCCCCC(C)C,outcome,[3],inactive
CCCCCCCCCCCCCCCO,AC50,[3],89.4 µM (active)
CCOCCO,outcome,[3],inactive
CC(C)CCCCCCOC(=O)c1ccc(C(=O)OCCCCCCC(C)C)c(C(=O)OCCCCCCC(C)C)c1,outcome,[3],inactive
CCCCCCCCO,outcome,[3],inactive
CC1=CC(=O)CC(C)(C)C1,outcome,[2],inactive
same,outcome,[3],inactive
COCCOc1cc2cc(C(=O)NC3CCN(C(C)C)CC3)n(CC(=O)Nc3ccc(Cl)cn3)c2cn1,AC50,[2],40.9 µM (active)
same,AC50,[3],45 µM (active)
CC1(C)C(=O)N(Br)C(=O)N1Br,outcome,[2],inactive
same,outcome,[3],inactive
same,outcome,[5],inactive
CCCCCCc1ccc(O)cc1O,outcome,[1],inactive
same,AC50,[3],13.7 µM (active)
same,AC50,[5],11 µM (active)
COc1ccc2sc(C(=O)Nc3nnn[nH]3)c(OC(C)C)c2c1,AC50,[2],9.32 µM (active)
same,AC50,[3],12.9 µM (active)
same,AC50,[7],2.01 µM (active)
CCCCC(CC)COC(=O)c1ccc(C(=O)OCC(CC)CCCC)cc1 (stereo not drawn),outcome,[3],inactive
same,outcome,[4],inactive
same,outcome,[5],inactive
CCOCCOCCOCCO,outcome,[3],inactive
CC[C@H]1CC[C@H](NCc2cc3c(cc2OC)[C@H]2C[C@H]2C(=O)N3C)[C@H](c2ccccc2)N1,AC50,[3],18.2 µM (active)
same,AC50,[7],9.43 µM (active)
Cc1ccc(O)cc1,outcome,[3],inactive
same,outcome,[5],inactive
COC(=O)CC(=O)OC,outcome,[3],inactive
same,outcome,[6],inactive
C1=CCCC=CCCC=CCC1,outcome,[3],inactive
COc1cccc(-c2ccc(/C=C\CN3CCCCCC3)cc2Cl)c1,AC50,[3],45.2 µM (active)
same,AC50,[7],1.1 µM (active)
Cc1ccc(C)c(O)c1,outcome,[3],inactive
O=c1[nH]c2ccc(S(=O)CCN3CCC(Cc4ccc(F)cc4)CC3)cc2o1 (stereo not drawn),outcome,[3],inactive
same,outcome,[7],inactive
COC(=O)c1c(Cl)c(Cl)c(C(=O)OC)c(Cl)c1Cl,AC50,[3],50 µM (active)
same,outcome,[6],inactive
CNCc1ccc(NC(=O)c2c[nH]c3c2C(=O)CCC3)cc1,AC50,[3],67 µM (active)
same,outcome,[7],inactive
Cn1c(=O)cc(Oc2ccc(F)cc2F)c2cnc(NCC(C)(C)O)nc21,outcome,[3],inactive
same,outcome,[7],inactive
C=CC(=C)CCC=C(C)C,outcome,[3],inactive
CC(C)CC(C)(O)C#CC(C)(O)CC(C)C (stereo not drawn),outcome,[3],inactive
same,outcome,[7],inactive
COc1ccc(-n2nc(C(F)F)cc2-c2ccc(S(C)=O)cc2)cc1 (stereo not drawn),outcome,[3],inactive
COCCOCCOCCOC,AC50,[3],24.2 µM (active)
same,outcome,[7],inactive
CC(C)=CCC/C(C)=C/CO,AC50,[3],25.6 µM (active)
Nc1cccc(N)c1,outcome,[3],inactive
O=C1OC(=O)C2C3C=CC(C3)C12 (stereo not drawn),outcome,[3],inactive
CCOC(=O)CC(CC(=O)OCC)(OC(C)=O)C(=O)OCC,outcome,[3],inactive
CCN(C(=O)c1cc(C)cc(OC[C@H](C)Nc2ccncc2)c1)C(C)C,AC50,[3],11.2 µM (active)
same,outcome,[7],inactive
O=C1CCC(N2C(=O)c3ccccc3C2=O)C(=O)N1 (stereo not drawn),outcome,[3],inactive
C1N2CN3CN1CN(C2)C3,outcome,[3],inactive
same,outcome,[4],inactive
Cn1c(=O)c2c(ncn2C)n(C)c1=O,outcome,[3],inactive
same,outcome,[7],inactive
CCCC(=O)OCC,outcome,[3],inactive
CC(=O)c1ccc2c(c1)[C@H](NC(=O)c1ccc(F)cc1)[C@@H](O)C(C)(C)O2,outcome,[3],inactive
CCOC(=O)COc1ccc2c(c1)CC(NCC(O)c1cccc(Cl)c1)CC2 (stereo not drawn),AC50,[3],24.1 µM (active)
Cc1ccc(S(=O)(=O)O)cc1C,outcome,[3],inactive
same,outcome,[6],inactive

# — PubChem BioAssay (EPA / NIEHS)
